Assay results: publication PMC5540273 (PLoS ONE, 2017)

What was measured:
Settings in all cases: concentration: 1 μM, replicates: in singlicate; n = 1
DMPK = tested on: DMPK
DRAK1 = tested on: T1, DRAK1
T1 construct: gene STK17A

DRAK2 = tested on: T2, DRAK2
T2 construct: gene STK17B

DYRK1A = tested on: DYRK1A
DYRK1B = tested on: DYRK1B
DYRK2 = tested on: DYRK2
EGFR = tested on: EGFR
EIF2AK1 = tested on: EIF2AK1
EPHA1 = tested on: EPHA1
EPHA2 = tested on: EPHA2
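Also: KINOMEscan kinase panel screen.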

Compound	%Inh (DMPK)	%Inh (DRAK1)	%Inh (DRAK2)	%Inh (DYRK1A)	%Inh (DYRK1B)	%Inh (DYRK2)	%Inh (EGFR)	%Inh (EIF2AK1)	%Inh (EPHA1)	%Inh (EPHA2)
O=C1NC(=O)C(N2CCc3ccccc32)=C1c1cccc(Cl)c1 [SB-408010]	7%	0%	0%	0%	0%	7%	0%	5%	3%	15%
N#Cc1ccc(-c2cc(-c3c[nH]nc3-c3ccccn3)ccn2)cc1 [GW693028]	0%	0%	0%	17%	0%	0%	0%	6%	17%	2%
NS(=O)(=O)c1cccc(-c2ccc3ncc(N4CCOCC4)nc3c2)c1 [GSK1535721]	0%	0%	0%	0%	4%	28%	12%	0%	0%	7%
Cc1nnc(-c2ccc3occ(-c4ccc(C(C)O)cc4)c3c2)o1 (stereo not shown)	7%	19%	36%	18%	11%	0%	28%	0%	0%	0%
COCCNC(=O)c1ccc(-c2cc(C(=O)NC3CC3)cc(F)c2C)cc1 [GW868318]	20%	13%	0%	9%	21%	28%	21%	22%	29%	7%
O=C(NOCC1CC1)c1ccc(F)c(F)c1Nc1ccc(I)cc1Cl	0%	0%	21%	0%	0%	0%	0%	0%	3%	0%
Cl.Oc1cccc(Nc2ccnc3cc(-c4ccncc4)ccc23)c1 [GW494601]	0%	11%	0%	25%	7%	43%	76%	0%	98.8%	84%
c1ccc(-c2cc(-c3c[nH]nc3-c3ccccn3)ccn2)cc1 [GW576604]	0%	11%	0%	4%	0%	0%	17%	0%	0%	0%
COc1ccc(Nc2nccc(N3CCC(NC(=O)Nc4cccc(C(C)=O)c4)C3)n2)cc1 (stereo not shown) [GSK1379731]	0%	0%	0%	23%	0%	0%	15%	0%	2%	4%
Fc1ccc(-c2ncn(CCCN3CCOCC3)c2-c2ccccn2)cc1 [SB-211742]	17%	0%	0%	11%	37%	5%	12%	0%	17%	31%
CCn1cnc2c(N)ncnc21 [GW345098]	0%	6%	9%	0%	28%	12%	15%	0%	6%	14%
Cc1cccc(Cn2ccn3c(=O)cc(N4CCOCC4)nc23)c1 [GSK2297542]	3%	1%	0%	24%	17%	12%	22%	11%	16%	15%
COc1ccc(Nc2nccc(N3CCC(NC(=O)Nc4cc(C)ccc4C)C3)n2)cc1 (stereo not shown) [GSK1379741]	0%	0%	0%	14%	0%	12%	33%	0%	30%	0%
CC(C)Oc1ccc2c(-c3ccnc(Nc4ccc(N5CCN(C)CC5)cc4)n3)cnn2n1 [GW696155]	74%	99.5%	94.5%	61%	61%	91.6%	50%	0%	48%	0%
O=C(NCCCN1CCOCC1)c1cccc(Nc2nccc(Nc3ccc(Oc4ccccc4)cc3)n2)c1 [GW663929]	0%	10%	8%	0%	31%	16%	80%	0%	0%	0%
Cc1cccc(-c2nc(Nc3ccc4ncsc4c3)c3ccccc3n2)n1 [GW867588]	0%	0%	0%	3%	0%	33%	2%	0%	0%	0%
